# In ChEMBL document CHEMBL2218924, “A broad activity screen in support of a chemogenomic map for kinase signalling research and drug discovery” (Biochem J, 2013):
# How the values were obtained:
# [1] = biological target: Rho-associated protein kinase 2 (Homo sapiens) (UniProt O75116); settings: at 1 µM
# [2] = biological target: Rho-associated protein kinase 2 (Homo sapiens) (UniProt O75116); settings: at 10 µM
# [3] = biological target: Proto-oncogene tyrosine-protein kinase receptor Ret (Homo sapiens) (UniProt P07949); settings: at 1 µM
# [4] = biological target: Proto-oncogene tyrosine-protein kinase receptor Ret (Homo sapiens) (UniProt P07949); settings: at 10 µM
# [5] = biological target: T1, Tyrosine-protein kinase receptor TYRO3 (Homo sapiens) (UniProt Q06418); settings: at 1 µM
# T1 sequence (whole entry): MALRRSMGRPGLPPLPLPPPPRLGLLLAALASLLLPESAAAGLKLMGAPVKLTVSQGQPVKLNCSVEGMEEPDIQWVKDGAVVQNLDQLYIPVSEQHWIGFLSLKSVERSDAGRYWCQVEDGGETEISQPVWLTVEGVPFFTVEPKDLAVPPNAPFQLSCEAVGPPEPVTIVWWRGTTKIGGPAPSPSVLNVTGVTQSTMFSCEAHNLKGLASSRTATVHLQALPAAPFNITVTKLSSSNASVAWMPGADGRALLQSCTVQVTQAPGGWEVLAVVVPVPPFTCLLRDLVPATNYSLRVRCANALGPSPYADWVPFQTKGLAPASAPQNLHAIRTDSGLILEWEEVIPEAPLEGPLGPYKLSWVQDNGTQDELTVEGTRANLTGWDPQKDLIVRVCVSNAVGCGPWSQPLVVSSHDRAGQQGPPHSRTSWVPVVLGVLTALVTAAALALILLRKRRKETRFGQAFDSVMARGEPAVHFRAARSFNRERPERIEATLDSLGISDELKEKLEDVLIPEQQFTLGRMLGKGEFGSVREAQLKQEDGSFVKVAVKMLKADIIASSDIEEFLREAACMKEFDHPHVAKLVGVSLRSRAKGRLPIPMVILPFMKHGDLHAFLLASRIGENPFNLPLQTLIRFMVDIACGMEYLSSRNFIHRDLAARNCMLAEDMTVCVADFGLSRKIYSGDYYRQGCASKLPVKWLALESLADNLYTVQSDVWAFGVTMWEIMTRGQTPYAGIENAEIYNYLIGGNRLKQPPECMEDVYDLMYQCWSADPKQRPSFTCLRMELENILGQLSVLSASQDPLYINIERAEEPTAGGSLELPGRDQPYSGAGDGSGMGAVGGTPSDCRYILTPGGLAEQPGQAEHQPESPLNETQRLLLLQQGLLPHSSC
# [6] = biological target: T1, Tyrosine-protein kinase receptor TYRO3 (Homo sapiens); settings: at 10 µM
# [7] = biological target: Macrophage-stimulating protein receptor (Homo sapiens) (UniProt Q04912); settings: at 1 µM
# [8] = biological target: Macrophage-stimulating protein receptor (Homo sapiens) (UniProt Q04912); settings: at 10 µM
# [9] = biological target: Proto-oncogene tyrosine-protein kinase ROS (Homo sapiens) (UniProt P08922); settings: at 1 µM
# [10] = biological target: Proto-oncogene tyrosine-protein kinase ROS (Homo sapiens) (UniProt P08922); settings: at 10 µM
# Chain of Proto-oncogene tyrosine-protein kinase ROS (Homo sapiens) (P08922 whole entry): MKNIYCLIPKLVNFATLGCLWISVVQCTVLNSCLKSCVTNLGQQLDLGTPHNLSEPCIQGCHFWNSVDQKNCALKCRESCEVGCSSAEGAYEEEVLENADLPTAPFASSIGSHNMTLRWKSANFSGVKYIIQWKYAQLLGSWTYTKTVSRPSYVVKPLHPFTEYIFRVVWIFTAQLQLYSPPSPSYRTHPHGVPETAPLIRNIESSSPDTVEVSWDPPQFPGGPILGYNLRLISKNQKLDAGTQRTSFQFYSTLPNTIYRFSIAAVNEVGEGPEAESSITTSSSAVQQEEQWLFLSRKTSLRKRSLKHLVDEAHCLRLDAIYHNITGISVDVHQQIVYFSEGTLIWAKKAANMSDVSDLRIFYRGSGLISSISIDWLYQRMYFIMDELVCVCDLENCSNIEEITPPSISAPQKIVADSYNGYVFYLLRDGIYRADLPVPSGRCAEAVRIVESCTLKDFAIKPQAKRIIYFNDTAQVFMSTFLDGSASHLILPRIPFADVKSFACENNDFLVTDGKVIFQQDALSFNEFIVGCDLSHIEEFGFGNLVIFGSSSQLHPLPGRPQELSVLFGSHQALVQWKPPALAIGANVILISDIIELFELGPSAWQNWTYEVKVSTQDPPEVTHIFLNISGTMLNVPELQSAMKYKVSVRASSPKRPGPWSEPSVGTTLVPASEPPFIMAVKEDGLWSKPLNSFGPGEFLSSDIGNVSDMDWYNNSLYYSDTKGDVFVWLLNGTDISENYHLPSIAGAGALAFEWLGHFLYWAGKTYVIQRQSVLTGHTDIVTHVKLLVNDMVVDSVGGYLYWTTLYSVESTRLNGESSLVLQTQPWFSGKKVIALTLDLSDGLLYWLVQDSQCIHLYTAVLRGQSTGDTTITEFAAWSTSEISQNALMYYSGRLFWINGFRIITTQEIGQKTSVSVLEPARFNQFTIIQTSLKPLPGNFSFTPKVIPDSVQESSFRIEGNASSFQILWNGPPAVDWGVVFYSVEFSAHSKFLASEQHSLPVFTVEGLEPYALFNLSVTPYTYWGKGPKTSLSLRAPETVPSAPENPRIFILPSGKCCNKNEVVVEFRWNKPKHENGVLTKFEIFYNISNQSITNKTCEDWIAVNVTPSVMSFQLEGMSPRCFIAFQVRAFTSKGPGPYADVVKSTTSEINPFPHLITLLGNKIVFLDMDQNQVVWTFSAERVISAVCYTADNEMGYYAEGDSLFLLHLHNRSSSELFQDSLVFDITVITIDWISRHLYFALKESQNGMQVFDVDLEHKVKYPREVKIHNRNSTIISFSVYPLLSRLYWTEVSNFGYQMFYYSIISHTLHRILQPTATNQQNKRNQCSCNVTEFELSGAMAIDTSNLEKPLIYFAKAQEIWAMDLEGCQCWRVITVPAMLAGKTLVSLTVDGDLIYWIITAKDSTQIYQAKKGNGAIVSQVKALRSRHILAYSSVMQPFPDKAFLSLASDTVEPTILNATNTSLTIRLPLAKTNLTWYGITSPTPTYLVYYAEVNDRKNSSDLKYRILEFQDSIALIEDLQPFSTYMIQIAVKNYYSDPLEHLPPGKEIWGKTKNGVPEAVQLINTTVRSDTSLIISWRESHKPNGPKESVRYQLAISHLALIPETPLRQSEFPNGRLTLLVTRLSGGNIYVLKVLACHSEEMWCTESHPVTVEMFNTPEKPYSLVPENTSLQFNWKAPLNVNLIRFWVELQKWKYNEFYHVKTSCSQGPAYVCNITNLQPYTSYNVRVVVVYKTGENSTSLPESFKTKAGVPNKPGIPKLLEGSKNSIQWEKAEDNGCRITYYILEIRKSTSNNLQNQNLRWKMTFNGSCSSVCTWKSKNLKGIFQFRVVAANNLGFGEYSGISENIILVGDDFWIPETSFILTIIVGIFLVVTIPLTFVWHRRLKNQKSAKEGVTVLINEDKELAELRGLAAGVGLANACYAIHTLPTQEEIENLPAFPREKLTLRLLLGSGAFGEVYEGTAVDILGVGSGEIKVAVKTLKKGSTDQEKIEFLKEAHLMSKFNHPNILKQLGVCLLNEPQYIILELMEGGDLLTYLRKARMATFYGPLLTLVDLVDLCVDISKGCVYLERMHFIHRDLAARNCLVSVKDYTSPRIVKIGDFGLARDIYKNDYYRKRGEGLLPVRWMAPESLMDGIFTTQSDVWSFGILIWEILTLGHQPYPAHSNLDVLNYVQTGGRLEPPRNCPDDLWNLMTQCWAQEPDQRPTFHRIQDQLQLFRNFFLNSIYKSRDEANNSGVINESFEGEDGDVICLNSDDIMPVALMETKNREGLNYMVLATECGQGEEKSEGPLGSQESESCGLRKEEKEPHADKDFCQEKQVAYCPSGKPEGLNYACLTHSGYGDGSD
# Chain of Rho-associated protein kinase 2 (Homo sapiens) (O75116 whole entry, looked up): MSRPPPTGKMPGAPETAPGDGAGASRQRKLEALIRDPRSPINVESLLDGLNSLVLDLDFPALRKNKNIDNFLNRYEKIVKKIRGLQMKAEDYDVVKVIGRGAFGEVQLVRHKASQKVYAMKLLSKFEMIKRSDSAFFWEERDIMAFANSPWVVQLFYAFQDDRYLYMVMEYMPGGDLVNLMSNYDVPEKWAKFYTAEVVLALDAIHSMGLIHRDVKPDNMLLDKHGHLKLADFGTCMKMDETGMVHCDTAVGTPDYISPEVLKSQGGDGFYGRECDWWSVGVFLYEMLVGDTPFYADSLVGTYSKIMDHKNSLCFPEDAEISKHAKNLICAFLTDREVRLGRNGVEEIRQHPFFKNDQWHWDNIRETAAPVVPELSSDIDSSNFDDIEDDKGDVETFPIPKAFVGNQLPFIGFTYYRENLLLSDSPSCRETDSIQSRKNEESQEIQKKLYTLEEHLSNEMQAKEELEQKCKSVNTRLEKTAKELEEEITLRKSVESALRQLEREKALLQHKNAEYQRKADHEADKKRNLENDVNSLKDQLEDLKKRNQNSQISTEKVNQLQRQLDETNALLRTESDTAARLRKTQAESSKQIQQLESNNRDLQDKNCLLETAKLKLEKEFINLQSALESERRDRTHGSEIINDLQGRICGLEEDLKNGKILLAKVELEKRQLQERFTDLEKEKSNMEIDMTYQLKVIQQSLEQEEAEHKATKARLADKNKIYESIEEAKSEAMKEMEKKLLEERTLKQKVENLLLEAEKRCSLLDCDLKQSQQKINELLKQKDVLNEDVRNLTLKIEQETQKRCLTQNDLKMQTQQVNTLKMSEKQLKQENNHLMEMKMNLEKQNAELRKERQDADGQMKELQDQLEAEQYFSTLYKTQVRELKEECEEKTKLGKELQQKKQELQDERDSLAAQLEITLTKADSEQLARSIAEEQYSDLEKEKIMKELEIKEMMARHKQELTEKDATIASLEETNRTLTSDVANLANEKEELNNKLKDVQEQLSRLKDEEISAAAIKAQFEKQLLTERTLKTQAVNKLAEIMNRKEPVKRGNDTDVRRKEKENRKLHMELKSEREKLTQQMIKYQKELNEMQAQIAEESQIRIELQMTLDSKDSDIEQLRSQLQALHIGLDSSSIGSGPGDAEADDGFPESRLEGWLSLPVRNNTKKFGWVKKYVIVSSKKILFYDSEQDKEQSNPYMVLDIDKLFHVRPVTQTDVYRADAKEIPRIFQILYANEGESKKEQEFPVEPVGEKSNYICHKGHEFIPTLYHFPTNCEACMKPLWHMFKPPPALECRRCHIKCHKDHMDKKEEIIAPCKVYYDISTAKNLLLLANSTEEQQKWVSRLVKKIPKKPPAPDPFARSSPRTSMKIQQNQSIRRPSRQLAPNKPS
# Chain of Macrophage-stimulating protein receptor (Homo sapiens) (Q04912 25-304 limits assumed): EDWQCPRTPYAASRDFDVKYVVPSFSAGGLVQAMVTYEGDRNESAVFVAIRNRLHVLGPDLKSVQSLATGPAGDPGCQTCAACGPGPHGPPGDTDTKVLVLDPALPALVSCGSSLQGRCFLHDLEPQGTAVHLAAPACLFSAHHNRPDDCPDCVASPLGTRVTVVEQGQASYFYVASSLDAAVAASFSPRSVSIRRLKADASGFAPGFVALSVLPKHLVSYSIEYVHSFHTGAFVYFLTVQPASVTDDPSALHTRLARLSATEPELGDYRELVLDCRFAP
# Chain of Macrophage-stimulating protein receptor (Homo sapiens) (Q04912 310-1400 limits assumed): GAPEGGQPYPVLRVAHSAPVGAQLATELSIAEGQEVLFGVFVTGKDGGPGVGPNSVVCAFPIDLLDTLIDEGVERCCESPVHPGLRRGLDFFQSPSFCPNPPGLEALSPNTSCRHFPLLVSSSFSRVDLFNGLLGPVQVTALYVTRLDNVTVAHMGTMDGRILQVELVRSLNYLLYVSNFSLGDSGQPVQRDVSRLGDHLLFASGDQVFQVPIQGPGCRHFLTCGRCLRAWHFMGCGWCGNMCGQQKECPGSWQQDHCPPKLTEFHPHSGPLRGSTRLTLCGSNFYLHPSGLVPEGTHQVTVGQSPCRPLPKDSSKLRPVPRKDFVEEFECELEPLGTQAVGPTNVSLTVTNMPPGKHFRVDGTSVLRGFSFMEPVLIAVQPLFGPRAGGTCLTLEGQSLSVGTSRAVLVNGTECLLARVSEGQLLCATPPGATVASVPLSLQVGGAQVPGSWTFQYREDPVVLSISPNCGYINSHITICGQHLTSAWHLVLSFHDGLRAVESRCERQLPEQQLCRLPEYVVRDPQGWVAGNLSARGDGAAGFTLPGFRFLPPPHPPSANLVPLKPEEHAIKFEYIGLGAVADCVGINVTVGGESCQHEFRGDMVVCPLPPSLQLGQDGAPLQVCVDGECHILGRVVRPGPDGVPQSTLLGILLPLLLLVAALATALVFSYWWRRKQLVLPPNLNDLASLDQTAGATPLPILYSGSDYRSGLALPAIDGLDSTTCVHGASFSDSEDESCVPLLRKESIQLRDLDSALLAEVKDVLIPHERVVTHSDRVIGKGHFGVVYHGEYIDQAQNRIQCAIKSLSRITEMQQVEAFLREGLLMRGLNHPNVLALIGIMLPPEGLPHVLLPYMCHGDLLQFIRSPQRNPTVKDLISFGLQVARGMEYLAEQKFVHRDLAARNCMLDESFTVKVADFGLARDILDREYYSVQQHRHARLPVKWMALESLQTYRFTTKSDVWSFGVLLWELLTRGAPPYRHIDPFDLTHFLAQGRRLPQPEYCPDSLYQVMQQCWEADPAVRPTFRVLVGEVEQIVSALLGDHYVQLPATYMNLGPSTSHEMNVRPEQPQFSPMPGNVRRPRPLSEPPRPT
structure (smiles),measurement,setting,value
Nc1n[nH]c2nc3ccccc3nc12,residual activity,[1],94%
same,residual activity,[2],84%
same,residual activity,[3],100%
same,residual activity,[4],82%
same,residual activity,[5],99%
same,residual activity,[6],100%
NC(=O)c1cccc(-c2cc(Nc3ccc(OC(F)(F)F)cc3)ncn2)c1,residual activity,[1],125%
same,residual activity,[2],94%
same,residual activity,[4],87%
COc1cc2nccc(Oc3ccc(NC(=S)NC(=O)c4ccccc4C)cc3)c2cc1OC,residual activity,[1],87%
same,residual activity,[2],70%
same,residual activity,[3],75%
same,residual activity,[4],78%
same,residual activity,[7],30%
same,residual activity,[8],0%
same,residual activity,[9],79%
same,residual activity,[10],52%
same,residual activity,[5],45%
same,residual activity,[6],18%
CC(C)c1nn(-c2c(Cl)cccc2Cl)c2nc(Cc3ccc(OCCO)cc3)[nH]c(=O)c12,residual activity,[1],98%
same,residual activity,[2],96%
same,residual activity,[3],103%
same,residual activity,[4],92%
same,residual activity,[7],88%
same,residual activity,[8],92%
same,residual activity,[9],106%
same,residual activity,[10],88%
same,residual activity,[5],103%
same,residual activity,[6],104%
O=C1NC(=O)c2c1c1c3ccccc3[nH]c1n1cncc21,residual activity,[1],88%
same,residual activity,[2],85%
same,residual activity,[3],59%
same,residual activity,[4],33%
same,residual activity,[7],73%
same,residual activity,[8],71%
same,residual activity,[9],97%
same,residual activity,[10],88%
same,residual activity,[5],95%
same,residual activity,[6],69%
O=c1cc(N2CCOCC2)oc2c1ccc1ccccc12,residual activity,[1],99%
same,residual activity,[2],67%
same,residual activity,[3],99%
same,residual activity,[4],107%
same,residual activity,[7],98%
same,residual activity,[8],75%
same,residual activity,[9],100%
same,residual activity,[10],99%
same,residual activity,[5],87%
same,residual activity,[6],93%
CCN(CC)CCNC(=O)c1c(C)[nH]c(/C=C2\C(=O)Nc3ccc(Cl)cc32)c1C,residual activity,[3],-1%
same,residual activity,[4],-1%
same,residual activity,[8],40%
same,residual activity,[5],24%
same,residual activity,[6],-1%
O=C1Cc2c([nH]c3ccc([N+](=O)[O-])cc23)-c2ccccc2N1,residual activity,[3],103%
same,residual activity,[4],79%
same,residual activity,[7],100%
same,residual activity,[8],108%
COc1cc2nccc(Oc3ccc(NC(=O)Nc4cc(C)on4)c(Cl)c3)c2cc1OC,residual activity,[3],0%
same,residual activity,[4],-1%
same,residual activity,[7],31%
same,residual activity,[8],3%
same,residual activity,[9],24%
same,residual activity,[10],16%
same,residual activity,[5],10%
same,residual activity,[6],8%
O=c1c(-c2ccc(F)cc2)c(-c2ccncc2)[nH]n1-c1ccc(Cl)cc1,residual activity,[4],55%
same,residual activity,[7],78%
same,residual activity,[8],80%
CCCCc1c(-c2ccc(OC)cc2)[nH]c2nccnc12,residual activity,[1],79%
same,residual activity,[3],45%
same,residual activity,[4],63%
same,residual activity,[7],85%
same,residual activity,[8],103%
same,residual activity,[10],88%
same,residual activity,[5],107%
same,residual activity,[6],105%
O=S(=O)(NCCNC/C=C/c1ccc(Br)cc1)c1cccc2cnccc12,residual activity,[4],82%
O=c1cc(N2CCNCC2)oc2c(-c3ccccc3)cccc12,residual activity,[2],80%
same,residual activity,[7],76%
same,residual activity,[8],58%
same,residual activity,[9],97%
same,residual activity,[10],91%
same,residual activity,[5],94%
same,residual activity,[6],96%
N#Cc1c(NC(=O)c2cccc3ccccc23)sc2c1CCCC2,residual activity,[2],99%
same,residual activity,[7],74%
same,residual activity,[8],65%
same,residual activity,[9],93%
same,residual activity,[10],96%
same,residual activity,[6],92%
COc1ccc(CNC(=O)Nc2ncc([N+](=O)[O-])s2)cc1,residual activity,[5],106%
same,residual activity,[6],108%
O=C(c1ccccc1)c1ccc(N2CCOCC2)cc1O,residual activity,[2],90%
same,residual activity,[3],94%
same,residual activity,[4],100%
same,residual activity,[7],90%
same,residual activity,[8],99%
same,residual activity,[9],96%
same,residual activity,[10],98%
O=C1NC(=O)C(c2cn(CCCn3ccnc3)c3ccccc23)=C1Nc1ccccc1,residual activity,[3],102%
same,residual activity,[4],70%
CN(C)S(=O)(=O)c1ccc2c(c1)/C(=C/c1cc3c([nH]1)CCCC3)C(=O)N2,residual activity,[1],99%
same,residual activity,[3],22%
same,residual activity,[4],37%
same,residual activity,[7],64%
same,residual activity,[8],83%
same,residual activity,[5],67%
same,residual activity,[6],69%
NC(=O)c1ccc(-c2nc(-c3ccc4c(c3)OCCO4)c(-c3ccccn3)[nH]2)cc1,residual activity,[7],94%
same,residual activity,[8],86%
O=C(O)/C=C/c1cc(Br)c(Br)c(Br)c1Br,residual activity,[3],103%
same,residual activity,[4],103%
same,residual activity,[7],56%
same,residual activity,[8],43%
same,residual activity,[9],108%
same,residual activity,[10],97%
same,residual activity,[5],98%
same,residual activity,[6],106%
N#C/C(=C1/Nc2ccccc2S1)c1ccnc(NCCc2cccnc2)n1,residual activity,[3],63%
same,residual activity,[4],47%
same,residual activity,[7],84%
same,residual activity,[8],46%
same,residual activity,[5],97%
same,residual activity,[6],74%
O=C1Nc2ccccc2/C1=C\c1c(Cl)[nH]c2ccccc12,residual activity,[2],81%
same,residual activity,[7],86%
same,residual activity,[6],67%
O=C(Nc1nc2ccccc2n1CCN1CCOCC1)c1cccc([N+](=O)[O-])c1,residual activity,[3],88%
same,residual activity,[4],101%
O=C1NC(=O)C(c2c[nH]c3ccccc23)=C1c1c[nH]c2ccccc12,residual activity,[3],79%
same,residual activity,[4],28%
same,residual activity,[8],70%
CC(C)N(CCC(=O)c1ccc2ccccc2c1)Cc1ccccc1,residual activity,[2],82%
same,residual activity,[8],67%
same,residual activity,[5],84%
Fc1ccc(-c2nc3n(c2-c2ccncc2)CCS3)cc1,residual activity,[3],98%
same,residual activity,[4],83%
O=C(Nc1ccc(Cl)cc1)c1ccccc1NCc1ccncc1,residual activity,[3],53%
same,residual activity,[4],6%
COc1ccc2c(c1)c(C1=C(c3c[nH]c4ccccc34)C(=O)NC1=O)cn2CCCN(C)C,residual activity,[3],75%
same,residual activity,[4],45%
same,residual activity,[7],77%
same,residual activity,[8],56%
same,residual activity,[5],79%
same,residual activity,[6],76%
COc1ccc(-c2cnc3c(-c4ccsc4)cnn3c2)cc1,residual activity,[3],89%
same,residual activity,[4],99%
same,residual activity,[8],87%
same,residual activity,[5],95%
same,residual activity,[6],93%
COc1ccc(COc2ccc(Cc3cnc(N)nc3N)cc2OC)cc1,residual activity,[2],78%
same,residual activity,[8],62%
same,residual activity,[9],81%
COc1cc2c(cc1OC)-c1n[nH]c(Nc3cccc(F)c3)c1C2,residual activity,[3],64%
same,residual activity,[4],19%
same,residual activity,[8],68%
same,residual activity,[6],50%
O=C1NC(=O)C(c2cn(CCCO)c3ncccc23)=C1c1cnccn1,residual activity,[3],82%
same,residual activity,[4],81%
same,residual activity,[7],66%
same,residual activity,[8],58%
Oc1cccc(-c2nc(N3CCOCC3)c3oc4ncccc4c3n2)c1,residual activity,[5],82%
same,residual activity,[6],93%
O=C1Cc2c([nH]c3ccc(Br)cc23)-c2ccccc2N1,residual activity,[4],72%
same,residual activity,[7],72%
same,residual activity,[8],77%
same,residual activity,[6],83%
CCOC(=O)c1c(C)[nH]c(/C=C2\C(=O)Nc3ccccc32)c1C,residual activity,[3],24%
same,residual activity,[4],14%
CN([C@@H](Cc1ccc(OS(=O)(=O)c2cccc3cnccc23)cc1)C(=O)N1CCN(c2ccccc2)CC1)S(=O)(=O)c1cccc2cnccc12,residual activity,[5],118%
Cc1cc(C)c(/C=C2\C(=O)Nc3ccccc32)[nH]1,residual activity,[2],80%
same,residual activity,[5],68%
same,residual activity,[6],62%
